From PubChem BioAssay (Tox21)
Where “and” joins values, the source holds several entries; their conditions need not be identical. Identical values can stand only once. Results filed as inconclusive are left out. Where a call stands in place of a potency, no number is given. Some structures have more than one record in an assay (separate samples or runs), and their calls can disagree. Calls of active or inactive are those of the source. The call rests on the fitted dose curve.
Potency means the concentration at half of the fitted maximal effect.

The compounds below were run against Retinoic acid receptor RXR-alpha (Homo sapiens) (UniProt P19793) (assay: qHTS assay to identify small molecule agonists of the RXR signaling pathway (AID 1159527; further: nearly all actives have a fitted effect of over 35% in size)). Settings: HEK293T RXRa-UAS-bla, beta-lactamase ratio, 16 h; series mostly up to 76.8 µM.
Chain of Retinoic acid receptor RXR-alpha (Homo sapiens) (P19793 whole entry, looked up): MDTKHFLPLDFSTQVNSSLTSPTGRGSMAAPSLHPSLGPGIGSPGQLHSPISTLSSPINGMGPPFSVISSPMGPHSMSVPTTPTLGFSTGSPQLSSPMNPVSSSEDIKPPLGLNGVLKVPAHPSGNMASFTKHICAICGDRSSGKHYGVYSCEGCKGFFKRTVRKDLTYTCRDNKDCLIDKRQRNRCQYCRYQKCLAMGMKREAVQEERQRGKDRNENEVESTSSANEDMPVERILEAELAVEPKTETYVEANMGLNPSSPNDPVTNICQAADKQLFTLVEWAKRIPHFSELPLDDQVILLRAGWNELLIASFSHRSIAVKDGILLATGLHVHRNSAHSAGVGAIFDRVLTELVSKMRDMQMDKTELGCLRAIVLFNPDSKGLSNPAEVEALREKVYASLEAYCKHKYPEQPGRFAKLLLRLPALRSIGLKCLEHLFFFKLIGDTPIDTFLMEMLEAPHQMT
Text: U.S. Tox21 Program National Center for Advancing Translational Sciences [NCATS] NIH Chemical Genomics Center [NCGC] U.S. Environmental Protection Agency [EPA] National Institutes of Environmental Health Sciences [NIEHS] National Toxicology Program [NTP] U.S. Food and Drug Administration [FDA] Tox21 Assay Overview: The Retinoid X receptor (RXR), a nuclear hormone receptor expressed in liver, spleen, placenta, epidermis, central nervous system. These receptors are able to form homo and heterodimers with other nuclear receptors and due to this heterodimerizing ability, RXR functions as master regulators producing diverse physiological effects. Three subtypes of RXR exist; alpha, beta and gamma. Retinoid X receptor alpha (RXR-alpha) has potential roles in metabolic signaling pathways, skin alopecia, dermal cysts, cardiac development, insulin sensitization etc. Therefore screening environmental chemicals on RXR-alpha signaling can be used for the studies focused on such therapeutic applications. For quantification of RXR-alpha ligands signaling, GeneBLAzer RXR alpha-UAS-bla HEK 293T (Life Technologies, Carlsbad, CA) cells containing a beta-lactamase reporter-gene under control of Retinoid X receptor-alpha response element were used to screen Tox21 10K library.
Tox21 Assay Protocol Summary: RXR-alpha HEK 293T cells were dispensed at 2,000 cells/6 uL of assay medium containing 2% charcoal-stripped FBS using a Multidrop Combi (ThermoFisher Scientific, Waltham, MA) dispenser. The assay was performed in black wall/clear-bottom 1536-well plates (Greiner Bio-One North America Inc. Monroe, NC). 9-cis retinoic acid was used as a positive control in the agonist mode screen. After the assay plates were incubated at 37 C and 5% CO2 for 5 hr, 23 nL of compounds dissolved in DMSO, positive controls or DMSO only were transferred to the assay plate by a Pintool station (Kalypsys, San Diego, CA). The assay plates were incubated at 37 C and 5% CO2 for 16 hr. One uL of LiveBLAzer B/G FRET substrate (Life Technologies) was added using a Flying Reagent Dispenser (Aurora Discovery, San Diego, CA) and the plates were incubated at room temperature for 2 hr. Fluorescence intensity (405 nm excitation, 460/530 nm emission) was measured using an Envision plate reader (PerkinElmer, Shelton, CT).
For `Cc1ccc2ccccc2c1`, the Potency was “inactive”. `CN(N=O)c1ccc([N+](=O)[O-])cc1` was tested, and the Potency was “inactive”. `Nc1nc(N)nc(N)n1` was tested, and the Potency was “inactive”. `O=S(=O)(Cl)c1ccccc1` was tested, and the Potency was “inactive”. `Clc1cc(C(Cl)(Cl)Cl)cnc1Cl` was tested, and the Potency was “inactive”. With `CCn1cc[n+](C)c1` the Potency was “inactive and 19.8 µM (active)”. `CN1C(=O)NC(=O)C(C)(C2=CCCCC2)C1=O` (stereo not given) was tested, and the Potency was “inactive”. `CC(C)O.CC(C)O.OCCN(CCO)CCO.OCCN(CCO)CCO.[Ti]` was tested, and the Potency was “inactive”. With `CC(Cl)Cl` the Potency was “inactive”. With `CCOP(=O)(OCC)SCCSCC` the Potency was “inactive”. `CC1C(=O)C[C@]2(C(C)C)C[C@H]12` (stereo not given in full) was tested, and the Potency was “inactive”. With `O=S(=O)(O)C(F)(F)C(F)(F)C(F)(F)C(F)(F)F` the Potency was 6.54 µM (active). For `CNC(C)Cc1ccccc1OC` (stereo not given), the Potency was “inactive”. In the case of `CCC(Cl)CCl` (stereo not given), the Potency is reported as “inactive”. `C=CCC1([C@H](C)CCC)C(=O)NC(=O)NC1=O` was tested, and the Potency was “inactive”. With `O=C(O)CC(Cl)C(=O)O` (stereo not given) the Potency was “inactive”. `Clc1cc(Cl)c(Cl)c(Cl)c1` was tested, and the Potency was “inactive”. For `COC(=O)C(Cl)C(=O)OC`, the Potency was “inactive”. In the case of `CCCCN=C=O`, the Potency is reported as “inactive”. In the case of `CCOC(=O)C(Cl)C(C)=O` (stereo not given), the Potency is reported as “inactive”. `CCN(C)N=O` was tested, and the Potency was “inactive”. `ClCCCCBr` was tested, and the Potency was “inactive”. `C=CC(=O)NCNC(=O)C=C` was tested, and the Potency was 4.35 µM (active). `CCCCCCCCCCOC(=O)c1ccccc1C(=O)OCCCCCCCCCC` was tested, and the Potency was “inactive”. In the case of `C/C=C/C=O`, the Potency is reported as “inactive”. In the case of `NCC(CC(=O)O)c1ccc(Cl)cc1` (stereo not given), the activation is reported as 1.21% [at 0.29 µM] (inactive). With `ClCc1ccccc1` the Potency was “inactive”. For `Nc1nc(=S)[nH][nH]1`, the Potency was “inactive”. In the case of `Cl/C=C\C[N+]12CN3CN(CN(C3)C1)C2`, the Potency is reported as “inactive”. With `C=CC(=O)OCC(C)O` (stereo not given) the Potency was “inactive”. For `CCCCNP(N)(N)=S`, the Potency was “inactive”. With `Cc1ccccc1CCl` the Potency was “inactive”. With `COc1cc(Cl)c(OC)cc1Cl` the Potency was “inactive”. In the case of `ClC=C(Cl)Cl`, the Potency is reported as “inactive”. In the case of `C=CCCl`, the Potency is reported as “inactive”. In the case of `Brc1ccccc1`, the Potency is reported as “inactive”. With `COC(N)=O` the Potency was “inactive”. `O=C(O)C(F)(F)C(F)(F)C(F)(F)C(F)(F)C(F)(F)C(F)(F)C(F)(F)C(F)(F)C(F)(F)F` was tested, and the Potency was “inactive”. With `CCC(COC(=O)c1cc(OC)c(OC)c(OC)c1)(c1ccccc1)N(C)C` (stereo not given) the Potency was “inactive”. In the case of `C=C(C#N)CCC#N`, the Potency is reported as “inactive”.
